Many of the other results were omitted from the sample, so hits are more common in it than they were.
Tb PFK block – blocks T. brucei phosphofructokinase; AID 485367; 0.17% of 330,000 active; Potency, µM (highest dose often 57.5 µM), without a hit: at the highest dose activity, negative = inhibition, hits mostly inhibitors; O15648; T. brucei PFK, ADP-Glo luminescence;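 also: potency is read from the fitted curve at half-maximal effect; 0% = uninhibited 1x PFK enzyme wells and -100% = no-enzyme wells; nearly all actives have a fitted effect of over 60% in size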
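1.25 nM PFK with 0.5 mM F6P and 0.1 mM ATP in 0.1 M TEA pH 8.0, 5 mM MgCl2, incubated 45 min at room temperature; ADP measured by ADP-Glo luminescence; compounds titrated up to 57 uM.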
MBNL1 CUG block – inhibitors of human MBNL1 binding to CUG repeat RNA. TR-FRET MBNL1-His/biotin-(CUG)12 binding, 665/545 ratio. Potency, µM (doses to about 57.5 µM), inactives show top-dose activity change, negative = inhibition, actives largely listed as inhibitors. 0.036% of 280,000 active. AID 2675; active = well fitted inhibition curve with a large enough effect in the signal ratio, with a control signal flat, not every such curve was filed as active; inconclusive = small, poorly fitted or top-dose-only effect, or effect the other way, or a change in a side signal; inactive = no such curve, though single readings can be large or run the other way; the % refers to the signal ratio; also: potency is read from the fitted curve at half-maximal effect; % is scaled to controls: 0 for no effect and ±100 for the full control effect
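Compound titration spanned 92 nM–58 uM against the MBNL1-His/biotin-(CUG)12 complex. After 60 min at room temperature with 5 nM streptavidin-XL665 and 0.055 ng/ul terbium anti-His, ratiometric 665/545 nm emission (Ex 340 nm) normalized to controls.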
IMPase Li cell – cell-permeable IMPase inhibitors with lithium potentiation; Potency, µM (titrated, usually from 59.4 µM), inactives show at the highest dose activity, negative = IMPase inhibition, actives largely listed as inhibitors; CHO-M1 cells, IP1 TR-FRET (IP-One), carbachol + lithium; 0.35% of 210,000 active;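 also: IP1 builds up when IMPase is blocked and the TR-FRET signal falls; potency is read from the fitted curve at half-maximal effect; plate controls were basal vehicle for no effect and high inhibitor control for full effect; nearly all actives have a fitted effect of over 50% in size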
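CHO-M1, 2000 cells/well, 16–30 h culture; cpd + low Li+, 30 min 37C; lysis with d2-IP1/Eu-anti-IP1 Ab, 10 min RT; TR-FRET 665/620 ratio and 620 channel; AC50 via Hill.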
RGS12 GoLoco inh-1 – inhibitors of human Gai1-RGS12 GoLoco interaction (red fluorophore); P63096; Gai1:RGS12 GoLoco peptide FP, rhodamine, 10 min; Potency, µM (series often up to 61.6 µM), inactives show at the highest dose activity, negative = inhibition, most hits filed as inhibitors; 0.44% of 230,000 active; active = well fitted inhibition curve with a large enough effect, not every such curve was filed as active; inactive = no such curve, though single readings can be large or run the other way; also: potency is read from the fitted curve at half-maximal effect; % is scaled to controls: 0 for no effect and ±100 for the full control effect; nearly all actives have a fitted effect of over 30% in size
NPSR antagonist – blocks cAMP signaling of the human neuropeptide S receptor. CHO-NPSR cells, cAMP TR-FRET, antagonist mode. Potency, µM (doses to about 38.3 µM), for the others: top-dose activity change, negative = inhibition, usual class: inhibitors. Q6W5P4. AID 1461. 1% of 220,000 active; also: potency is read from the fitted curve at half-maximal effect; % is scaled to controls: 0 for no effect and ±100 for the full control effect; nearly all actives have a fitted effect of over 50% in size
Target sequence (Q6W5P4 whole entry, looked up): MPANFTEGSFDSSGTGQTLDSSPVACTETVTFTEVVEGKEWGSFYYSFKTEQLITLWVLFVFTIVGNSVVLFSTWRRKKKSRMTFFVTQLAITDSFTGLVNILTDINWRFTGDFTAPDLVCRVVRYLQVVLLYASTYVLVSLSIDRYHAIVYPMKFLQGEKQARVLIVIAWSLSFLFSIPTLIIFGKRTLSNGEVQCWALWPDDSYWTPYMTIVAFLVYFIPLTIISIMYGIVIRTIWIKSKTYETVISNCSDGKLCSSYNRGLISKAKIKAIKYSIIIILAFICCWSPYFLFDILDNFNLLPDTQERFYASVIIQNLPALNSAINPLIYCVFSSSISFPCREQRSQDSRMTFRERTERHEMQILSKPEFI
RGS12 GoLoco inh-2 – RGS12 (human) GoLoco motif inhibition, red FP. 50% of 110 active. shares compounds with RGS12 GoLoco inh-1. Potency, µM (series often up to 57.1 µM), inactives show at the highest dose activity, negative = inhibition, actives largely listed as inhibitors. Gai1/rhodamine-RGS12 GoLoco peptide fluorescence polarization
An asterisk follows results filed as active; ? = inconclusive; · = no result given; [ ] = another dose, or the depositor's remark. Unless noted, calls follow the shape of the dose curve; as a rule, active = well fitted curve in the direction sought with a large enough effect; inconclusive = small, poorly fitted or top-dose-only effect, or another doubt; inactive = no such curve, though single readings can be large; an effect the other way counts as inactive or inconclusive.

SMILES | Tb PFK block | MBNL1 CUG block | IMPase Li cell | RGS12 GoLoco inh-1 | NPSR antagonist | others
COC(=O)c1sc(S(=O)(=O)N2CCN(c3ccccc3F)CC2)c(C(=O)OC)c1C | -5.7% | · | · | · | ·
CC1CN(c2ncnc3c2oc2ccccc23)CC(C)O1 (stereo not drawn) | 7.3% | -1.3% | 8.3%[38.3 µM] | 0.5% | -8.8%[46.1 µM]
COc1cc(/C=C2\CC/C(=C\c3cc(OC)c(O)c(OC)c3)C2=O)cc(OC)c1O | -29.8% | · | 14.8% | 23.7% | -40.5%
COc1ccc(OC)c(C2C=C(C34CC5CC(CC(C5)C3)C4)NC(=S)N2)c1 (stereo not drawn) | 1.8% | · | -3.9% | -6.5% | -38.0%
COc1ccc(C(=O)n2cnc3ccccc32)cc1 | 1.2% | -3.7% | · | · | ·
N#Cc1c(-c2ccc(Br)cc2)cc(-c2cccnc2)nc1N | -1.6% | · | 22.4µM* | 4.0% | 6.1%
CCOC(=O)c1c(C)n(-c2ccc(C)cc2)c2c(CC(C)=O)c(Br)c(OC)c(O)c12 | 2.0% | 1.4% | 35.4%[38.3 µM] | -0.1% | 10µM*
C[N+](C)(C)C/C=C1/COCO1 | -1.2% | 7.5% | -2.8%[38.3 µM] | 10µM* | 0.2%[46.1 µM]
COc1ccc(CCN2CC(C(=O)N(C)Cc3ccc4nsnc4c3)CCC2=O)cc1 (stereo not drawn) | 4.2% | ? | · | · | ·
Fc1ccccc1-c1nc2ccccc2[nH]1 | 0.0% | -10.6% | -1.1% | 16.1% | -10.7%
O=C(NC1CC1)c1ccc(NS(=O)(=O)c2ccc(F)cc2)cc1 | -7.5% | · | · | · | ·
C[n+]1cn(CC(O)COCc2ccccc2)c2ccccc21 (stereo not drawn) | -0.3% | -7.2% | 14.2%[38.3 µM] | 15.8µM* | 6.7%[46.1 µM] | RGS12 GoLoco inh-2=14.1µM*
COC(=O)[C@@H]1CC[C@H](C)[C@@H](c2ccc(C)cc2)N1C(=O)c1ccc(/C=N/O[C@@H](C)CN2CCCCc3nc(C)c(C)cc32)cc1 | 0.0% | -10.6% | 16.4% | -3.2% | 10µM*
CCCc1n(CC(O)COCC2CC=CCC2)c2ccccc2[n+]1C (stereo not drawn) | 5.2% | -6.6% | 15.0% | -0.6% | 4.9% | RGS12 GoLoco inh-2=14.1µM*
CCn1c(=Nc2ccc(N3CCOCC3)cc2)ccc2ccccc21 | 7.0% | 9.1% | 65.9%[38.3 µM] | 0.2% | 15.1%[46.1 µM]
O=C(/C=C/c1ccc(O)c(O)c1)O[C@H](Cc1ccc(O)c(O)c1)C(=O)O | 16.9µM* | 2.4% | · | 15.8µM* | 17.0%
Cc1cn(S(=O)(=O)c2ccc(Br)c3ccccc23)cn1 | -1.4% | ? | 11.2µM* | -7.1% | 1µM*
O=C(O)CSc1cccc[n+]1[O-] | · | -2.5% | -12.3%[38.3 µM] | 1.4% | -2.4%[46.1 µM]
O=C(O)c1cc(NCc2cc(O)ccc2O)ccc1O | · | · | 5.4% | 6.31µM* | · | RGS12 GoLoco inh-2=2µM*
O=C1NCc2c1c1c3ccccc3[nH]c1c1[nH]c3ccccc3c21 | · | · | · | · | · | RGS12 GoLoco inh-2=7.4%
Cc1cc(C)nc(SCC(=O)Nc2ccc(N3CCOCC3)cc2)n1 | -6.8% | -2.3% | 28.1%[38.3 µM] | 5.01µM* | -5.0%[46.1 µM] | RGS12 GoLoco inh-2=4.47µM*
O=C(CNC(=O)c1ccc(Cl)cc1)NCc1ccccn1 | 0.8% | · | · | · | ·
Cc1ccc(S(=O)(=O)N(CC(=O)Nc2ccccc2)C(=O)N2CCN(C)CC2)cc1 | 0.5% | · | · | · | ·
CC1NC(=O)NC1CCCCCC(=O)NCCc1ccccc1 (stereo not drawn) | -0.4% | 0.447µM* | 18.9%[38.3 µM] | -10.3% | -7.8%[46.1 µM]
Cc1cc2c(cc1C)[n+](C)cn2CC(O)COCc1ccccc1 (stereo not drawn) | 2.0% | 5.1% | 4.7% | 11.2µM* | -3.3%[46.1 µM] | RGS12 GoLoco inh-2=22.4µM*
O=C(CCCCC(=O)NCCCc1ccccc1)NCCCc1ccccc1 | -0.2% | -1.3% | · | · | ·
Nc1nc(COC(=O)C2CC(=O)N(Cc3ccccc3Cl)C2)nc(Nc2ccccc2)n1 (stereo not drawn) | -2.2% | · | · | · | ·
Oc1ccc(NCc2ccc(OCc3ccccc3)cc2)cc1 | -16.4% | ? | · | · | ·
